# Measured values taken from PubChem BioAssay (NCI).
# Where “and” joins values, the source holds several entries; their conditions need not be identical. Equal entries are not always repeated. About 83,000 compounds went through this panel and 20% of them were active in at least one assay; those are over-represented in the sample as a whole.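 Single-concentration screen, 48 h exposure, 96-well plates. Endpoint: percent growth. Below 10 = active.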 A number with no mark means an inactive call. Calls of active or inactive are those of the source.
# System: MDA-MB-468 breast
# Experiment: NCI-60 one-dose screen, 48 h (100 = growth as untreated, 0 = no growth, -100 = all killed)
# Settings: 10 µM unless noted
row,Structure (SMILES),growth
1,CN(C)c1ccc(/C=C/C(=O)c2ccc(-n3cc(CN4CCN(c5cc6c(cc5F)c(=O)c(C(=O)O)cn6C5CC5)CC4)nn3)cc2)cc1,32.9%
2,CCN(CC)CC(O)c1cc(-c2ccc(Cl)cc2)nc2c(C)c(Cl)ccc12 (stereo not given),-88.6% (active)
3,N#Cc1c(-c2ccc(F)cc2)nc(N/N=C/c2c[nH]c3ccccc23)nc1N1CCOCC1,25.2%
4,CC(=O)[C@H]1CC[C@]2(C)[C@@H]1CC[C@@H]1[C@@]3(C)CC(CCC#N)(CCC#N)C(=O)C(C)(C)[C@@H]3CC[C@]12C,99.7%
5,Cc1ccc(S(=O)(=O)NCCNc2cc(-c3cn(C(C)(C)C)nc3-c3cccc(O)c3)ccn2)cc1,35.8%
6,Oc1[nH]c2ccccc2c1/C=c1/ccc2c(c1)N=C(c1ccc(C(F)(F)F)cc1)N=2,43.6%
7,CCc1nn2c(-c3cc(OC)c(OC)c(OC)c3)c(-c3cc(OC)c(OC)c(OC)c3)nc2s1,49.3%
8,CC[C@@H]1NC(=O)[C@H]([C@H](O)[C@H](C)C/C=C/c2ccc(CN3C(=O)C(C)=C(C)C3=O)cc2)N(C)C(=O)[C@H](C(C)C)N(C)C(=O)[C@H](CC(C)C)N(C)C(=O)[C@H](CC(C)C)N(C)C(=O)[C@@H](C)NC(=O)[C@H](C)NC(=O)[C@H](CC(C)C)N(C)C(=O)[C@H](C(C)C)NC(=O)[C@H](CC(C)C)N(C)C(=O)CN(C)C1=O,53.1%
9,N#C/C(=C\c1c(-c2ccccc2)[nH]c2ccccc12)C(=O)c1ccccc1,86.9%
10,ClC(Cl)c1nc(-c2ccccc2)nc2cc(-c3ccccc3)nn12,33.8%
11,O=c1[nH]c(=O)n(C2CC(O)C(CO)O2)cc1C(F)(F)F (stereo not given),62.7%
12,CNC(=O)c1cccc(Cn2nc(C)c(NC(=O)c3ccc(COc4ccc(C(F)(F)F)cc4C)cc3)c2C)c1,-6.26% (active)
13,ClC(Cl)c1nc(-c2cccs2)n2nc(-c3ccccc3)cc2n1,-56.4% (active)
14,CCOC(=O)c1cccc(NC2=C(Cl)C(=O)C(C)=C(C)C2=O)c1,-20.6% (active)
15,CN(C)CCOC(=O)Nc1nc2ccc(Sc3ccccc3)cc2[nH]1,2.02% (active)
16,CC(C)OCC1CO1 (stereo not given),108%
17,Nc1c2c(c(O)c3c1=C(CO)C=N3)=NCCS2,-72% (active)
18,CN1CCN(c2nc(NCCNc3ccnc4cc(Cl)ccc34)c3ccccc3n2)CC1,-51.6% (active)
19,c1cc(C2=N[C@@H]3c4ccccc4C[C@@H]3O2)nc(C2=N[C@@H]3c4ccccc4C[C@@H]3O2)c1,95.8%
20,NC(=O)c1cc(I)ccc1NC(=O)/C=C/c1ccccc1,51.9%

row,Structure (SMILES),growth
1,CCCCCCNCc1cc(C(C)(C)C)cc(CNCCCCCC)c1O,-89.8% (active)
2,CN(Cc1cccc(C(F)(F)F)c1)C(=O)[C@@H](CC(=O)N1CCC(N2CCCCC2)CC1)N1C(=O)[C@@H](N2C(=O)OC[C@@H]2c2ccccc2)[C@H]1/C=C/c1ccccc1,60.5%
3,Cc1cccc(NC2=C(C#N)C(=O)NC3(CCCC3)S2)c1,101%
4,COc1ccc(OC)c(Nc2nnc(-c3ccc(O)c(OC)c3)o2)c1,71.7%
5,CCCCCCOc1ccc(C2(Cl)c3ccccc3N(C)c3ccccc32)cc1,50.3%
6,Cc1cc(NCc2cc(Nc3ccnc4cc(Cl)ccc34)ccc2F)nc(N2CCSCC2)n1,-17.3% (active)
7,O=[P@@]1(c2ccccc2)O[C@H](COCc2ccccc2)[C@@H](OCc2ccccc2)[C@H](OCc2ccccc2)[C@H]1NCc1ccccc1,14%
8,CCCCC/C=N/Nc1nc(C)cc(=O)[nH]1,105%
9,O=C1NC(c2ccc(F)cc2)N=C2C(c3ccccc3)=NOC12 (stereo not given),103%
10,COc1cc(/C=C/C(=O)c2ccc(NC(=O)CSc3nnc(-c4ccc5nc(-c6ccccc6)[nH]c5c4)o3)cc2)cc(OC)c1OC,94.9%
11,CS(=O)(=O)Nc1cc(-c2ccc3ncc(C#N)c(NCc4ccccc4)c3c2)cnc1Cl,-53.9% (active)
12,COc1ccc(C(=O)c2cc(C)c(OC)c(C)c2)c(OC)c1NC(C)=O,12.4%
13,O=C1Nc2ccccc2/C1=C/c1cn(CCCn2c3ccccc3c(=O)c3ccccc32)c2ccccc12,96.4%
14,O=C(CC12CC3CC(CC(C3)C1)C2)NCCOCCOCCNC(=O)c1cc2c(o1)C(=O)c1ccccc1C2=O,-60.7% (active)
15,CC1(C)N=C(N)N=C(N)N1c1cccc(CCCCc2ccccc2)c1,-57.7% (active)
16,COc1c(NC=O)c2c(c([N+](=O)[O-])c1OC)C(=O)OC2,113% and 93.1%
17,COc1cc(-c2nn(C)nc2-c2cc3ccccc3s2)cc(OC)c1OC,39.8%
18,CCN1C(=O)N(CC)C2C1NC(=S)N2/N=C/C=C/c1cccs1 (stereo not given),7.59% (active)
19,O=C(OCc1ccccc1)n1nnc2ccccc21,107%
20,COc1cc(-c2nc3occn3c2-c2ccnc(NCCCNS(=O)(=O)c3ccc(O)cc3)n2)ccc1F,91.4%
